# PubChem BioAssay (NCI)
# The panel holds about 79,000 compounds, 15% with a hit somewhere; the sample as a whole holds those more often. Values without a mark were called inactive. The source made the active and inactive calls. No stated cut-off is given here; in the data, active means growth inhibition above about 70%; inactive means the rest.
# Assay: NCI Yeast Anticancer Drug Screen. Data for the rad50 strain (AID 155);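 further: 0% = growth of vehicle-only cultures of the same strain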
# Details: S. cerevisiae rad50 strain growth inhibition; at 50.0 µM; active compounds read high
# Outline: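 Inhibition values express reduced yeast growth in compound-treated cultures relative to vehicle-treated controls.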
row,SMILES,growth inhibition
1,CCN(CC)CC(O)c1cccc2cc(Cl)ccc12 (stereo not given),-3.25%
2,C[C@@H]1CCC[C@H]1C(N)C(=O)O (stereo not given in full),-18%
3,CC1C(=O)CCC2CCCCC21 (stereo not given),18.1%
4,O=C(c1ccccc1)[n+]1ccc2ccccc2c1,-19.1%
5,CC(=O)CC(=O)C(C)C.[Cu+2],-7.6%
6,CC(COc1ccccc1)N(CCCl)Cc1ccccc1 (stereo not given),2.7%
7,CCC1(CC)OC(=O)C(=O)N1N(C)C,-16.9%
8,O=C(O)/C=C/C(=O)Nc1ccc2c(c1)C(O)c1ccccc1-2 (stereo not given),-56.4%
9,O=C(/C=C/c1cccs1)c1ccc(Cl)s1,-18.3%
10,Nc1cc(N)nc(S(=O)(=O)O)n1,-5.75%
11,Cc1ccc(-c2nnc(NC(=O)Nc3ccc(Cl)cc3)o2)cc1,3.15%
12,O=C(O)c1ccc(-c2nn[nH]n2)cc1,-0.85%
13,Cc1ccc2nc(C(O)C(O)C(O)CO)[nH]c2c1 (stereo not given),-11.3%
14,CC(C)=CCC/C(C)=C/CO,-48.8%
15,CCO/C=C1/N=C(c2ccccc2Cl)OC1=O,10.2%
16,CN(C)CCN=C1Nc2ccccc2C(=O)N2CSCC12 (stereo not given),-3.25%
17,CC1(C)NC(c2ccccc2)c2ccsc2-n2cccc21 (stereo not given),-27.7%
18,CN1CCC/C1=N\c1ncn[nH]1,3.3%
19,O=C1C(=O)C([n+]2cccc3ccccc32)=C([O-])C2=C1C1c3ccccc3C2c2ccccc21,98.8% (active)
20,O=c1[nH]c(=O)n(C2CC(O)C(CO)O2)cc1/C=C/Br (stereo not given),-17.9%

row,SMILES,growth inhibition
1,NCC(O)C(F)(F)F (stereo not given),-5.2%
2,CCC(O)(c1ccc(O)cc1)C(O)(CC)c1ccc(O)cc1 (stereo not given),1.4%
3,COc1ccc(S(=O)(=O)N(CC(=O)O)c2ccccc2)cc1,-19.3%
4,O=C(O)C(Cc1ccccc1)C(=O)O.[NH2-].[NH2-].[Pt+2],-11.7%
5,CC1C2(C)OCC(C#N)(C(=N)O2)C1(C#N)C#N (stereo not given),21.2%
6,CCOP(=O)(OCC)C([O][Sb]([O]CC(C)Cl)[O]CC(C)Cl)c1ccc(OC)cc1 (stereo not given),-41.9%
7,COC(=O)c1c(C)cc(OC)c(C/C=C(\C)CCCc2coc(C=C(C)C)c2)c1OC,21%
8,BrC1(Br)C2COCOCC21 (stereo not given),-9.6%
9,CC1=C(C(=O)Nc2ccccc2C)C(c2ccco2)C(C(=O)Nc2ccccc2C)=C(C)N1C,-7.45%
10,C(=NC12CC3CC(CC(C3)C1)C2)C1CCCCC1,-17.1%
11,N#CC12CCC(O)C(CC1)C2=O (stereo not given),20.2%
12,CC12CCC(C/C1=N\N=C(N)N)C2(C)C (stereo not given),7.55%
13,CSc1ccc(/C=C/c2ccnc3ccccc23)cc1,11.8%
14,O=c1cc(-c2ccccc2)oc2c(-c3cc(Cl)cc4c(=O)cc(-c5ccccc5)oc34)cc(Cl)cc12,-6.65%
15,O=C(O)C(O)(C1CCCCC1)C1CCC2CCC3CCCC1C32 (stereo not given),5.4%
16,C=C(Br)CN(C(C)=O)C1CCCCC1,-9.2%
17,CCOc1nc(N)nc(C)c1N=Nc1ccc(C)cc1,1.75%
18,C=CC(=NC(C)C)N(C)c1ccccc1,5.2%
19,Cc1ccsc1/C=N/Nc1cnccn1,11.1%
20,COC(=O)CCc1cccnc1/C=N/O,-26.9%
